High-throughput results from PubChem.
MITF inh: MITF inhibitors, primary screen, biochemical, AlphaScreen, human | Microphthalmia-associated transcription factor (Homo sapiens), O75030 | AlphaScreen MITF homodimerization, bead proximity signal | inhibition, % at 2.6 µM | 650,000 compounds, 0.91% hits | AID 1259374, 2018; in the data active = inhibition above about 50%
FBW7 activator: FBW7 E3 ligase activators, primary screen, biochemical, AlphaScreen, human. F-box/WD repeat-containing protein 7 (Homo sapiens), Q969H0. AlphaScreen FBW7–phospho-cyclin E peptide binding, activator screen. normalized activity (activation), % at 26.1 µM. 650,000 compounds, 0.13% hits; in the data active = normalized activity above about 1.9%;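 note: purified mutant Fbw7 with reduced substrate affinity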
TEAD-YAP block: TEAD-YAP interaction inhibition, primary screen, TEAD-YAP interaction inhibitor project, luminescence, HEK-TIYL cells. TEAD-Gal4/YAP UAS-luciferase luminescence. 640,000 compounds, 1.4% hits. AID 1259422, 2018. inhibition, % at 9.12 µM; in the data active = inhibition above about 32%
GPR151 ag: activators of human GPR151, primary screen, cell-based, PathHunter beta-arrestin, luminescence; PathHunter beta-arrestin GPR151 cells; 650,000 compounds, 1% hits; activation, % at 11.2 µM; AID 1508602, 2020; G-protein coupled receptor 151 (Homo sapiens), Q8TDV0; in the data active = activation above about 4.9%
Target sequence (Q8TDV0 whole entry, looked up): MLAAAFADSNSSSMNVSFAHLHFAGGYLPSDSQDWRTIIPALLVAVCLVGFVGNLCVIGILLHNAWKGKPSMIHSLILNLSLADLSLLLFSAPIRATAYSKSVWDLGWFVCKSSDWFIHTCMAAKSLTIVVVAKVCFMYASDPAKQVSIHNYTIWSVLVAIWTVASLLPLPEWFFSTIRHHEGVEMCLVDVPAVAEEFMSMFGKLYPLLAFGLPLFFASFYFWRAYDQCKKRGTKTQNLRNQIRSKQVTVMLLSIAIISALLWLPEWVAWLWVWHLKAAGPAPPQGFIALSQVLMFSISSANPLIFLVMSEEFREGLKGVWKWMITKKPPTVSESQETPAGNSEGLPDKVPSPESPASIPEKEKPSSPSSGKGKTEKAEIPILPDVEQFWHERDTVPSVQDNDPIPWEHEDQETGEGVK
MITF confirm: MITF inhibitors, retest of hits, confirmation, biochemical, AlphaScreen, triplicate | shares compounds with MITF inh | AlphaScreen MITF homodimerization, biotin/His-MITF beads | inhibition, % at 2.6 µM | 4,700 compounds, 16% hits;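 active = inhibition above a cutoff derived from the DMSO control wells, cut at about 28% in these data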;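 note: inhibitors lower the bead chemiluminescence by keeping MITF from dimerizing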
AS interf ctr: AlphaScreen optical interference compounds, counter-screen for MITF inhibitor project, biochemical, triplicate | 4,700 compounds, 7.6% hits | LysRS AlphaScreen counterscreen, signal interference | shares compounds with MITF inh | AID 1259376, 2018 | inhibition, % at 2.6 µM;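 active = inhibition above a cutoff derived from the DMSO control wells, cut at about 30% in these data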
Hits are given with their value; 0 = inactive; - = not tested or not shown. The list is not random: actives were taken first. Their share in the collection is about 3.5%.

SMILES	MITF inh	FBW7 activator	TEAD-YAP block	GPR151 ag	MITF confirm	AS interf ctr
CC(NCc1cccnc1)C(=O)Nc1ccccc1 (stereo not drawn)	75.1	0	0	0	0	0
O=C(CN1CCSCC1)N/N=C/c1cccnc1	51	0	0	0	0	0
CCN1CCN(CCOc2ccc(OCc3ccccc3)cc2)CC1	68.6	0	0	0	0	0
COc1cccc(-n2c(SCC(=O)N3CCC(C)CC3)nc3n[nH]c(C)c3c2=N)c1	0	0	0	0	-	-
COc1c(OC(C)=O)ccc(/C=N/NC(=O)COc2c(C)cccc2C)c1[N+](=O)[O-]	0	0	0	0	-	-
CCc1cc2c(=O)c(-c3nc4ccccc4n3C)c(C(C)(C)C)oc2cc1OC(=O)C(C)(C)C	0	0	0	0	-	-
N#Cc1cc2c(=O)n3ccccc3nc2n(-c2cccc(C(F)(F)F)c2)c1=O	0	0	0	0	-	-
COc1cc(OC)c(OC)cc1CN1CCN(Cc2cccnc2)CC1	82	0	0	0	0	0
CCOC(=O)c1ccc(-n2nnnc2C2(Nc3ccc(NC(C)=O)cc3)CCCCC2)cc1	0	0	0	0	-	-
COc1cc(OC)c(OC)cc1CN1CCN(c2ccccc2OC)CC1	0	0	0	0	-	-
O=C(OCc1ccc(Br)cc1)c1ccc(O)cc1	0	0	0	0	-	-
Cc1ccc(-c2ocnc2C(=O)Nc2cc(C)on2)cc1	0	0	0	0	-	-
COc1ccccc1-c1nc2n(n1)C(c1ccccn1)C(C(=O)Nc1cccnc1)=C(C)N2 (stereo not drawn)	0	0	0	0	-	-
Cc1sc(NC(=O)CCl)nc1-c1ccc2c(c1)CCN2S(C)(=O)=O	0	0	0	0	-	-
NNS(=O)(=O)c1ccc(N2CCCC2=O)cc1	0	0	0	0	-	-
Cc1ccc2nc(N3CCC(C(=O)NC4(c5ccccc5)CC4)CC3)nc(C)c2c1	0	0	0	0	-	-
COc1ccc(OC)c(N2C(=O)C3CC(C)=C(C)CC3C2=O)c1 (stereo not drawn)	0	0	0	0	-	-
O=[N+]([O-])c1ccc(N2CCN(S(=O)(=O)c3ccccc3)CC2)cc1NC1CC1	71	0	0	0	0	0
O=C(Nc1cccc(NCc2ccc3c(c2)OCO3)c1)c1ccccc1Cl	0	0	0	0	-	-
N#Cc1ccccc1S(=O)(=O)N1CCN(CC(O)COc2ccccc2F)CC1 (stereo not drawn)	51.1	0	0	0	0	0
O=C(c1ccccc1Cl)N(Cc1ccccc1F)N1C(=O)C2C3C=CC(C3)C2C1=O (stereo not drawn)	0	0	0	0	-	-
Fc1ccc(-c2cc(-c3nc(-c4cccnc4)no3)c3ccccc3n2)cc1	0	0	0	0	-	-
Cc1cc(Cl)nc2cc3c(cc12)CCC3	0	0	0	0	-	-
O=[N+]([O-])c1ccccc1S(=O)(=O)N1CCN(Cc2cccs2)CC1	55	0	0	0	0	0
COCCn1c(C)nnc1SCC(N)=O	83	0	0	0	0	0
SMILES	MITF inh	FBW7 activator	TEAD-YAP block	GPR151 ag	MITF confirm	AS interf ctr
COc1ccccc1CN1CCN(C2CCCCC2)CC1	70	0	0	0	0	0
CCOC(=O)C1CCN(C(=O)c2cc3nc(-c4ccc(OC)cc4)cc(C(F)(F)F)n3n2)CC1	61.2	0	0	0	0	0
O=C1OC(c2ccc([N+](=O)[O-])cc2Cl)=N/C1=C\c1cccc(Cl)c1	0	0	0	0	-	-
O=C(COC(=O)C1CCC(=O)N1)Nc1cc(Cl)ccc1[N+](=O)[O-] (stereo not drawn)	0	0	0	0	-	-
O=C(COc1ccc(F)cc1)N/N=C/c1cccc2cccnc12	59.1	0	0	0	27.9	86.1
CCOc1ncccc1C(=O)Nc1ccc2c(C)cc(=O)oc2c1	0	0	0	0	-	-
CCC(C)NCCCOc1cccc(Br)c1 (stereo not drawn)	80	0	0	0	0	0
Cc1c(N2C(=O)CS/C2=N\N=C2/C(=O)Nc3ccccc32)c(=O)n(-c2ccccc2)n1C	0	0	0	0	-	-
Cc1cc(Br)ccc1OCCOCCN1CCN(C)CC1	57	0	0	0	0	0
COc1cc(OC)cc(C(=O)N2CCN(C3CCCCCC3)CC2)c1	59	0	0	0	0	0
CC(C)(C)C1CCc2c(sc(NC(=O)c3ccco3)c2C(=O)NCc2ccccc2)C1 (stereo not drawn)	0	0	0	0	-	-
CC1=NN(C(=O)c2cc(O)cc(O)c2)C(O)(C(F)(F)F)C1 (stereo not drawn)	0	0	0	0	-	-
COc1ccc(C2c3c(oc4ccccc4c3=O)C(=O)N2CCN(C)C)cc1 (stereo not drawn)	0	0	0	0	-	-
Cn1cc(-c2ccc3cnc(Nc4ccc(-n5cnc(C(C)(C)C)n5)cc4)nc3c2)cn1	0	0	0	0	-	-
COC(=O)C(C(=O)OC)=C(/C=C/N(C)C)N(C)C	74.4	0	0	0	0	0
Fc1ccc(CN2CCN(CC3CC=CCC3)CC2)cc1 (stereo not drawn)	65	0	0	0	0	0
CCCCCC(C)(C)NC(=O)CN1CCOCC1	51	0	0	0	0	0
C#CCNc1c(C)c(C)nc2ncnn12	68	0	0	0	0	0
CC(=O)Oc1cc(-c2coc3cc(OC(C)=O)c(OC(C)=O)c(OC(C)=O)c3c2=O)cc(OC(C)=O)c1OC(C)=O	73	0	0	0	0	0
NS(=O)(=O)c1ccc(NC(=O)CSCc2ccccc2)cc1	0	0	0	0	-	-
CN(C)S(=O)(=O)Nc1ccc(N2CCC(NCCc3cccs3)CC2)cc1	63.2	0	0	0	0	0
Cn1c(=O)c2c(nc(N3CCCC3)n2CC(=O)c2ccccc2)n(C)c1=O	0	0	0	0	-	-
CC(C)CC(=O)N1CCN(Cc2ccccc2[N+](=O)[O-])CC1	56	0	0	0	0	0
O=C(N/C(=C/c1cccc([N+](=O)[O-])c1)C(=O)N1CCCCCC1)c1ccco1	0	0	0	0	-	-
CCN(CC)C(=O)CN1CCC(O)(c2ccccn2)CC1	0	0	0	0	-	-
SMILES	MITF inh	FBW7 activator	TEAD-YAP block	GPR151 ag	MITF confirm	AS interf ctr
CC(C)[C@H]1NC(=O)[C@H]2CN(C(=O)OCc3ccccc3)CCN2C1=O	0	0	0	0	-	-
COc1cc(CN2CCN(C(=O)CC(C)C)CC2)c([N+](=O)[O-])cc1OC	60	0	0	0	0	0
CCOCc1ccc(O)c2ncccc12	98	0	88	0	82	101
COCCNCCCCOc1ccc(Cl)c(Cl)c1	57	0	0	0	0	0
CCN(CC)C(=O)c1sc(NC(=O)c2cccnc2)c(C(=O)OC)c1C	0	0	0	0	-	-
O=C(CSc1ccc([N+](=O)[O-])cn1)Nc1ccc(Oc2ccccc2)cc1	0	0	0	0	-	-
